A selection: hits, their analogues and other compounds. The true share with any hit is near 2.1%.
ERAP1 HTS inh: inhibitors of human ERAP1 aminopeptidase; Q9NZ08; recombinant ERAP1, Leu-AMC fluorescence, 60 min; inhibition, % at 10.7 µM; hit rate 0.15% among 340,000; AID 652197;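 active = mean replicate inhibition of at least 30%, or all replicates individually reaching that 30% level; inactive = mean below 30% and not every replicate reaching it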
Target sequence (Q9NZ08 whole entry, looked up): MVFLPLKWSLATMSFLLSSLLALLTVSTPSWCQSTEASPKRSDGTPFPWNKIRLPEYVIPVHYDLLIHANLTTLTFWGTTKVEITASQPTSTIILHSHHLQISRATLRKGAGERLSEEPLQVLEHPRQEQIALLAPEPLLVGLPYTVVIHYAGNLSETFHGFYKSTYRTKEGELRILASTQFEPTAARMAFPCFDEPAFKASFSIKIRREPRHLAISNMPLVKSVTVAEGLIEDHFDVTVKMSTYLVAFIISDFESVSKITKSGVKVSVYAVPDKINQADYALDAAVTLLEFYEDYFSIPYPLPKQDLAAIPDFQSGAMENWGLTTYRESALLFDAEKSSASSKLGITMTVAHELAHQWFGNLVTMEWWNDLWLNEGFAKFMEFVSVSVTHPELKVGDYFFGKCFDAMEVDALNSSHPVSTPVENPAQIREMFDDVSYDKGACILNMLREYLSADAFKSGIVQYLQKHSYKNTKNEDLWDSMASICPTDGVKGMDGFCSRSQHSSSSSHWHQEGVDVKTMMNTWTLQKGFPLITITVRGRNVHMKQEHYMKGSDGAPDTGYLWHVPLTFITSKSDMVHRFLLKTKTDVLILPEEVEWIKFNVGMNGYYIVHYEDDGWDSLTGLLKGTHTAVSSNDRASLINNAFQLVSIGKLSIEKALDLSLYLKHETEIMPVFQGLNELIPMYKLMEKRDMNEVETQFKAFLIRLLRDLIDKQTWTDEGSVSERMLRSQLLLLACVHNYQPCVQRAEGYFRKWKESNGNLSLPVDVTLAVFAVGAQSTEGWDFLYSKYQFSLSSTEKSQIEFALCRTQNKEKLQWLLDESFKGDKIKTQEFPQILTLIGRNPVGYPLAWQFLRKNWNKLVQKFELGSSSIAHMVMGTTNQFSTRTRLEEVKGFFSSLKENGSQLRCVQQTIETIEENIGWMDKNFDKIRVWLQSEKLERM
CFTR F508del cor: correctors of CFTR F508del function in bronchial epithelial cells; CFBE cells, YFP halide quenching; stimulated with forskolin plus potentiator P3; % fluorescence drop versus neutral controls; activity (quench increase), % at 7.58 µM; hit rate 0.36% among 350,000; AID 720511;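 active = mean added fluorescence quench of at least 8% versus neutral control, with both replicates also reaching 8%; inconclusive = only one of the mean or replicate conditions met; inactive = mean below 8% and not both replicates reaching 8%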;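 also: cells transiently co-express mutant CFTR-F508del with the halide-sensitive YFP; corrector assay measuring rescue of mutant channel to the surface after 24 h compound exposure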
rRNA inh HTS: inhibitors of bacterial rRNA selective over humanized ribosomes | AID 720706 | GFP signal change (wild-type ribosome), % (concentration not given with the values) | hit rate 1.6% among 350,000 | E. coli WT GFP vs humanized-ribosome RFP mutants, fluorescence, 24 h; stronger effect = lower value; DMSO median 0, no signal -100;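 active = significant combined selectivity score with lowered wild-type GFP, culture density cut under 30%, mutant RFP and density less affected; inactive = any of these conditions unmet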
PvdQ inh: blocks Pseudomonas aeruginosa PvdQ acylase activity; hit rate 0.063% among 340,000; AID 488965; purified PvdQ acylase, fluorescence plate reader; inhibition, % at 10 µM; in the data active = inhibition above about 30%, passing the limit was not always enough; inconclusive = no clear call, values can overlap the other calls
ARNT-TACC3 inh: disrupts binding between human ARNT and TACC3; Q9Y6A5; AlphaScreen His-ARNT PAS-B/GST-TACC3 binding, luminescence; TACC3 fragment carries E629A point mutation; inhibition, % at 9.99 µM; hit rate 0.66% among 390,000; AID 623870;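 active = mean inhibition of replicates at least 50% and at least half of replicates each reaching 50%; inconclusive = half or more replicates reach 50% but mean below 50%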
AID977621: wild-type E. coli growth inhibition versus H69 humanized strain – H69 mutant RFP, wild-type GFP, cherry-pick, dose response. activity change, negative = inhibition at 50 µM. 1,900 tested, under 10 active. fluorescence, 24 h. shares compounds with rRNA inh HTS;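 active = Wild-type ribosome reporter drop at least double the humanized mutant ribosome reporter drop, growth loss under a set limit; inconclusive = no clear call, values can overlap the other calls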;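 also: wild-type GFP and H69 mutant RFP strains grown together 50/50 in each well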
AID977628: E. coli growth inhibition, wild-type GFP versus h24 humanized RFP strain, dose response, h24 mutant RFP vs wild-type GFP, cherry-pick | shares compounds with rRNA inh HTS | activity change, negative = inhibition at 50 µM | 1,900 tested, under 10 active | E. coli WT GFP strain growth, fluorescence, 24 h;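 active = compound lowering the normal-ribosome reporter at least twice as much as the humanized-ribosome reporter, growth loss under a set limit; inconclusive = no clear call, values can overlap the other calls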;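 also: wild-type GFP and h24 humanized RFP strains co-cultured 1 to 1 per well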
Numbers stand for hits.

What do the screens show for `Cc1cccc(OCc2nc(C#N)c(N3CCCC3)o2)c1`?
ERAP1 HTS inh: inactive; CFTR F508del cor: inactive; rRNA inh HTS: -25; PvdQ inh: inactive; ARNT-TACC3 inh: inactive; AID977621: inactive; AID977628: inactive

What do the screens show for `C[C@H](CO)N1C[C@H](C)[C@@H](CN(C)Cc2ccc(C(=O)O)cc2)Oc2ccc(NC(=O)Cc3cn(C)c4ccccc34)cc2CC1=O`?
ERAP1 HTS inh: inactive; CFTR F508del cor: inactive; rRNA inh HTS: inactive

Results for C[C@H](CO)N1C[C@H](C)[C@@H](CN(C)C(=O)C2CCC2)Oc2ncc(Br)cc2C1=O ?
CFTR F508del cor: inactive; rRNA inh HTS: inactive

What do the screens show for `CCOc1ccc(OCc2ccc(C(=O)N3CCCC3)o2)cc1`?
ERAP1 HTS inh: inactive; CFTR F508del cor: inactive; rRNA inh HTS: -17; PvdQ inh: inactive; ARNT-TACC3 inh: inactive; AID977621: inactive; AID977628: inactive

Results for Cc1cccc(OCCn2c(=O)oc3ccc(C)cc32)c1 ?
ERAP1 HTS inh: inactive; CFTR F508del cor: inactive; rRNA inh HTS: -27; PvdQ inh: inactive; ARNT-TACC3 inh: inactive; AID977621: inactive; AID977628: inactive

Results for CCCN1C[C@H](C)[C@@H](OC)CN(C)C(=O)c2cc(NC(=O)Nc3ccccc3F)ccc2OC[C@@H]1C ?
CFTR F508del cor: inactive; rRNA inh HTS: inactive; ARNT-TACC3 inh: inactive

Results for C[C@H]1CN([C@@H](C)CO)C(=O)c2cccc(NS(C)(=O)=O)c2O[C@@H]1CN(C)Cc1ccc(Oc2ccccc2)cc1 ?
ERAP1 HTS inh: inactive; CFTR F508del cor: inactive; rRNA inh HTS: inactive; ARNT-TACC3 inh: inactive

How did O=C(CC1CC1)Nc1ccc2c(c1)[C@H]1C[C@H](CC(=O)NC3CCCCC3)O[C@H](CO)[C@H]1O2 do in these assays?
ERAP1 HTS inh: inactive; CFTR F508del cor: inactive; rRNA inh HTS: inactive; ARNT-TACC3 inh: inactive

What do the screens show for `C[C@@H]1CN([C@H](C)CO)S(=O)(=O)c2ccc(-c3cccc(C#N)c3)cc2O[C@@H]1CN(C)C(=O)c1ccncc1`?
ERAP1 HTS inh: inactive; CFTR F508del cor: inactive; rRNA inh HTS: inactive; ARNT-TACC3 inh: inactive

How did COc1ccc(NC(=O)c2cccs2)cc1C(=O)N1CCN(c2ccccc2)CC1 do in these assays?
ERAP1 HTS inh: inactive; CFTR F508del cor: inactive; rRNA inh HTS: -21; PvdQ inh: inactive; ARNT-TACC3 inh: inactive; AID977621: inactive; AID977628: inactive

What do the screens show for `O=C(NCc1ccccc1)c1cc(S(=O)(=O)N2CCCCC2)ccc1N1CCOCC1`?
ERAP1 HTS inh: inactive; CFTR F508del cor: inactive; rRNA inh HTS: -18; PvdQ inh: inactive; ARNT-TACC3 inh: inactive; AID977621: inactive; AID977628: inactive

Results for O=C(NN=Cc1ccc(O)cc1)C(=O)NN=Cc1ccc(O)cc1 ?
ERAP1 HTS inh: inactive; CFTR F508del cor: inactive; rRNA inh HTS: inactive; PvdQ inh: inactive; ARNT-TACC3 inh: inactive

How did COc1ccc(Cl)cc1NC(=O)/C=C/C(=O)O do in these assays?
ERAP1 HTS inh: inactive; CFTR F508del cor: inactive; rRNA inh HTS: inactive; PvdQ inh: inactive

How did C[C@@H]1CN([C@H](C)CO)C(=O)c2cc(NC(=O)CCC(F)(F)F)ccc2O[C@H]1CN(C)C(=O)Nc1ccc(F)cc1 do in these assays?
ERAP1 HTS inh: inactive; CFTR F508del cor: inactive; rRNA inh HTS: inactive; ARNT-TACC3 inh: inactive

How did Cc1nn(S(=O)(=O)c2ccc(Cl)cc2)c(C)c1Sc1ccc([N+](=O)[O-])cc1 do in these assays?
ERAP1 HTS inh: inactive; CFTR F508del cor: 15; rRNA inh HTS: -28; PvdQ inh: inactive; ARNT-TACC3 inh: inactive; AID977621: inactive

What do the screens show for `Cc1nc(Nc2ccccc2)sc1C(=O)Nc1ccccc1`?
ERAP1 HTS inh: inactive; CFTR F508del cor: inactive; rRNA inh HTS: -22.4; PvdQ inh: inactive; ARNT-TACC3 inh: inactive; AID977621: inconclusive; AID977628: inconclusive

What do the screens show for `Cc1ccc(-n2nnnc2SCC(=O)NC2CCCc3ccccc32)cc1` (stereo not given)?
ERAP1 HTS inh: inactive; CFTR F508del cor: inactive; rRNA inh HTS: -30; PvdQ inh: inactive; AID977621: inactive

Results for CC(C)CC#Cc1ccc([C@@H]2[C@H](CO)N3CCCCN(C(=O)NC4CCCC4)C[C@@H]23)cc1 ?
ERAP1 HTS inh: inactive; CFTR F508del cor: inactive; rRNA inh HTS: inactive; ARNT-TACC3 inh: inactive

Results for O=C1N2c3ccccc3CCc3cccc(c32)C1(O)C(F)(F)F (stereo not given) ?
ERAP1 HTS inh: inactive; CFTR F508del cor: inactive; rRNA inh HTS: -17; PvdQ inh: inactive; ARNT-TACC3 inh: inactive; AID977621: inactive

What do the screens show for `O=C1CCCN1c1ccc([N+](=O)[O-])cc1`?
ERAP1 HTS inh: inactive; CFTR F508del cor: inactive; rRNA inh HTS: -4.0; AID977621: inconclusive; AID977628: inconclusive

What do the screens show for `O=C(c1ccccn1)N1C[C@H]2[C@@H](c3ccccc31)[C@H](CO)N2C(=O)CC1CC1`?
ERAP1 HTS inh: inactive; CFTR F508del cor: inactive; rRNA inh HTS: inactive; ARNT-TACC3 inh: inactive

How did COc1ccc(OC)c(C(O)c2nc3ccccc3n2C(C)C)c1 (stereo not given) do in these assays?
PvdQ inh: inactive; ARNT-TACC3 inh: inactive

What do the screens show for `O=C(C[C@H]1CC[C@H]2[C@@H](COC[C@@H](O)CN2Cc2nccs2)O1)NCc1ccc(-c2ccccc2)cc1`?
ERAP1 HTS inh: inactive; CFTR F508del cor: inactive; rRNA inh HTS: inactive; ARNT-TACC3 inh: inactive

What do the screens show for `Cc1ccc(NC(=O)C[n+]2cc(-c3ccccc3)n3c2CCC3)cc1`?
ERAP1 HTS inh: inactive; CFTR F508del cor: inactive; rRNA inh HTS: -40; AID977621: inactive; AID977628: inconclusive

How did CCOC(=O)c1sc(Nc2cccc(Cl)c2)nc1C do in these assays?
ERAP1 HTS inh: inactive; CFTR F508del cor: inactive; rRNA inh HTS: -22.9; PvdQ inh: inactive; ARNT-TACC3 inh: inactive; AID977621: inactive; AID977628: inactive

Results for C=CCn1c(SCC(=O)Nc2ccc3c(c2)OCCO3)nnc1-c1ccco1 ?
ERAP1 HTS inh: inactive; CFTR F508del cor: inactive; rRNA inh HTS: -17; PvdQ inh: inactive; ARNT-TACC3 inh: inactive; AID977628: inactive
